# Assay outcomes (PubChem BioAssay)
# This is a sample that favours compounds with a hit; in the whole collection about 3.2% have one here.
# DENV2 CPE: protects cells from dengue virus 2 cytopathic effect. AID 651640. 1.7% of 350,000 active. DENV2-infected cells, cytopathic effect rescue, plate reader. CPE inhibition, % at 9.99 µM; in the data active = CPE inhibition above about 20%, passing the limit was not always enough; inconclusive = no clear call, values can overlap the other calls; tested in BHK-21 cells;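 note: 0% = median of neutral control wells and 100% = median of positive control wells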
# ERAP1 HTS inh: inhibitors of human ERAP1 aminopeptidase; recombinant ERAP1, Leu-AMC fluorescence, 60 min; 0.15% of 340,000 active; inhibition, % at 10.7 µM;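 active = mean replicate inhibition of at least 30%, or all replicates individually reaching that 30% level; inactive = mean below 30% and not every replicate reaching it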;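 note: 0% = neutral control wells and 100% = L-leucinethiol positive control wells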
# Target sequence (Q9NZ08 whole entry, looked up): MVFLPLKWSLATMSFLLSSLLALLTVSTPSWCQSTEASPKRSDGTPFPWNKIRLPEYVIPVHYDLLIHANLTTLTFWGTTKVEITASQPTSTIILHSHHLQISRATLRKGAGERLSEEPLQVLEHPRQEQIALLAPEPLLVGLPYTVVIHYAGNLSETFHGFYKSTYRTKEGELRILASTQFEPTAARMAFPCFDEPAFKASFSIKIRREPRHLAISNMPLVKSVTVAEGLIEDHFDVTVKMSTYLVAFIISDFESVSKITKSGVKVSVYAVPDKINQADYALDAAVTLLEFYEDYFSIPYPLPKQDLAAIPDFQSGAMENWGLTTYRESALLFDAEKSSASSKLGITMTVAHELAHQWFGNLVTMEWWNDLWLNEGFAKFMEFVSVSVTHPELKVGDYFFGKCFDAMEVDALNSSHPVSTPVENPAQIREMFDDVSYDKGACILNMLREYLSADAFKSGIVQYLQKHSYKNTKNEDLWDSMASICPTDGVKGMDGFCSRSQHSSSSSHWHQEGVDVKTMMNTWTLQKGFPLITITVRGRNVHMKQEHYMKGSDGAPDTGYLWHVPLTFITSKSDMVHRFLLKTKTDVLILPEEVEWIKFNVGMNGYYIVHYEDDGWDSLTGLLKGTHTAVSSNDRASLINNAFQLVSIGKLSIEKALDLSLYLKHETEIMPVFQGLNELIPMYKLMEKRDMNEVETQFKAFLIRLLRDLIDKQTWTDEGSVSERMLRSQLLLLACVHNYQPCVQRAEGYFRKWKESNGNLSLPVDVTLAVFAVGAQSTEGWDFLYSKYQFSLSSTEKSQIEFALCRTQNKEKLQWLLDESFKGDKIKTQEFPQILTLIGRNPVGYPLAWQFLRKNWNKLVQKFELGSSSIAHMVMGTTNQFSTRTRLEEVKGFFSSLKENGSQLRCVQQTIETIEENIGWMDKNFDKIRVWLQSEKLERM
# Ecoli rRNA inh: inhibits bacterial ribosomal RNA function over humanized ribosomes. GFP signal change (wild-type ribosome), % (test concentration not listed). AID 720706. E. coli WT GFP vs humanized-ribosome RFP mutants, fluorescence, 24 h; active compounds read low; DMSO median 0, no signal -100. 1.6% of 350,000 active;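 active = significant combined selectivity score with lowered wild-type GFP, culture density cut under 30%, mutant RFP and density less affected; inactive = any of these conditions unmet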
# GSIS activator: primary screen for activators of insulin secretion dependent on glucose, INS-1E cells, GLuc reporter luminescence; INS-1E GLuc reporter insulin secretion, 2-3 h; activation, % at 16.6 µM; 0.61% of 370,000 active;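 active = lowest replicate activation of at least 40%, so every replicate reaches that level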;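 note: 0% = median of neutral control wells and 100% = median of IBMX positive control wells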
# PGC1a acetyl inh: modulators of PGC1a acetylation | U2OS PGC1a acetylation, AlphaScreen anti-acetyl-lysine; with virally co-expressed GCN5 acetyltransferase | inhibition, % at 15.6 µM | 0.17% of 350,000 active | AID 651687;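 active = every replicate shows inhibition of at least 40%; inconclusive = mean inhibition at least 40% but some replicate below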;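 note: 0% = neutral control wells and 100% = positive control wells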
# CaV13 ICDI inh: Primary screen for inhibitors of IQ motif and Ca2+-dependent inactivation inhibitor domain binding in CACNA1D, Förster resonance energy transfer in living cells, … | HEK cells, CFP/YFP FRET ICDI-IQ, plate reader, 10 min; percent FRET-ratio fall versus neutral wells | inhibition, % at 12.3 µM | 0.098% of 340,000 active;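 active = mean replicate inhibition of at least 30% and at least 1% of replicates passing that level; inconclusive = only one of the two criteria is met; inactive = neither criterion is met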;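 note: 0% = median of the neutral control wells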
# * marks the source's active call; other numbers are inactive results; ? = inconclusive; nt = no result given; + = active, no number; ! = not active in a repeat.
SMILES,DENV2 CPE,ERAP1 HTS inh,Ecoli rRNA inh,GSIS activator,PGC1a acetyl inh,CaV13 ICDI inh
NS(=O)(=O)c1ccc2c(c1)C(=NO)c1cc(S(N)(=O)=O)ccc1-2,3.6,1.8,-9.6,19.2,nt,-20.3
COCC#Cc1cnc2c(c1)C(=O)N([C@@H](C)CO)C[C@@H](C)[C@@H](CN(C)C(=O)CCN1CCCCC1)O2,-11.5,-9.6,3.2,25.6,6.7,nt
CCCN1[C@@H]2c3ccc(C4=CCCC4)c(=O)n3C[C@@H]2[C@@H](CO)[C@@H]1C(=O)NC1Cc2ccccc2C1,0.6,2.0,-2.5,-5.5,nt,nt
COc1ccc(CCNC(=S)NCCc2ccc(OC)c(OC)c2)cc1OC,7.4,0.3,0.2,7.1,5.5,-9.4
Cc1noc(C)c1NC(=O)Nc1ccc2c(c1)C(=O)N([C@H](C)CO)C[C@H](C)[C@H](CN(C)C(=O)Nc1ccccc1)OCCCC[C@H](C)O2,68.4*,-2.1,2.0,0.2,-10.3,nt
COc1ccc(NC(=O)N2C[C@@H]3N[C@H](C2)[C@@H]3c2ccc(-c3ccc(OC)cc3)cc2)cc1,8.0,-2.0,-17.2,34.1,2.6,nt
Cc1cccc(NC(=O)Nc2ccc3c(c2)C(=O)N(C)[C@H]2CC[C@@H](CC(=O)O)O[C@@H]2CO3)c1,-3.8,-4.4,1.8,0.9,2.9,nt
Cc1ccc(CNC(=O)[C@H](C)N2C(=O)N3CCc4c([nH]c5ccccc45)[C@@]3(C)C2=O)cc1,35.4*,1.8,18.7,nt,-27.2,nt
CO[C@H]1CN(C)C(=O)c2cc(NC(C)=O)ccc2OC[C@H](C)N(CCc2ccccc2)C[C@H]1C,-4.7,-3.3,1.4,8.0,9.0,nt
O=c1c(Cc2c(F)cccc2Cl)c(O)ccn1C1CC1,3.5,0.8,-31.0*,7.1,nt,-3.4
CC1CC(C)CN(C(=O)c2ccc(-c3ccc([N+](=O)[O-])cc3)o2)C1 (stereo not given),-2.9,-0.7,-20.9*,5.1,-0.4,-6.2
Cc1ccc(S(=O)(=O)Nc2nc(C)cc(NCCN)n2)cc1,2.3,-4.8,13.2,7.6,-2.1,-7.3
Cc1ccc(C)c(N2CCN(C(=O)c3ccc(Cl)c(NC4=NC5CS(=O)(=O)CC5S4)c3)CC2)c1 (stereo not given),28.0*,1.0,-8.5,3.8,9.3,-14.9
Cc1ccccc1CS(=O)(=O)c1nnc([C@H](Cc2ccccc2)NC(=O)OC(C)(C)C)o1,1.2,-1.3,14.4,45.0*,54.9*,-6.4
C[C@H](CO)N1C[C@H](C)[C@@H](CN(C)Cc2ccc(C(=O)O)cc2)Oc2ccc(NC(=O)NC3CCCCC3)cc2C1=O,44.9*,-2.5,-1.9,-0.6,-6.9,nt
Cc1ccc(CNC(=O)C(CC(C)C)OC(=O)c2ccco2)cc1 (stereo not given),30.5*,2.6,-0.6,-14.9,nt,-4.5
CC(C)CC#Cc1ccc2c(c1)O[C@H](CN(C)C(=O)C1CCCCC1)[C@@H](C)CN([C@@H](C)CO)S2(=O)=O,-4.1,-1.8,-3.5,55.3*,34.8,nt
COc1ccc(S(=O)(=O)Cc2ccc(C(=O)N3CCN(c4cc(Cl)ccc4C)CC3)o2)cc1,19.4,nt,-17.4*,-9.3,-0.4,22.3
CCOC(=O)c1ccc(NC(=S)NCCc2ccc(OC)c(OC)c2)cc1,-7.2,2.4,-27.5*,-2.4,nt,-4.3
Cc1cc(C)cc(NC(=O)COC(=O)CCC2CCCC2)c1,-0.1,0.5,-5.5,-9.6,nt,-2.0
C[C@H](O)C#Cc1ccc([C@H]2[C@H]3CN(C(=O)c4ccc(F)cc4)CCCCN3[C@H]2CO)cc1,-0.3,5.6,0.6,7.3,-2.6,nt
C[C@@H]1CN([C@@H](C)CO)C(=O)c2cc(NC(=O)c3ccccc3)ccc2O[C@@H](C)CCCCO[C@H]1CN(C)Cc1ccc(C(F)(F)F)cc1,48.6*,1.2,0.5,-12.5,3.1,nt
Cc1cccn2c(=O)c3cc(C(=O)NCCN4CCOCC4)c(=N)n(CCN4CCOCC4)c3nc12,0.9,10.7,5.0,5.6,nt,13.5
C[C@@H]1CN([C@H](C)CO)C(=O)Cc2cc(NC(=O)Cc3ccccc3)ccc2O[C@H]1CN(C)C(=O)Nc1cccc2ccccc12,0.4,-0.2,-1.8,11.3,6.3,nt
O=C(Nc1ccccc1)N1CCCCN2[C@H](C1)[C@@H](c1ccc(-c3ccccc3F)cc1)[C@@H]2CO,33.0*,0.1,-35.4,-16.3,-3.3,nt
SMILES,DENV2 CPE,ERAP1 HTS inh,Ecoli rRNA inh,GSIS activator,PGC1a acetyl inh,CaV13 ICDI inh
COc1ccc(C[C@@H]2CCn3cc(nn3)COC[C@@H](Cc3ccccc3)NC2=O)cc1,nt,nt,1.9,-5.2,nt,nt
CCC(=O)Nc1ccc2c(c1)OC[C@H](C)N(C(=O)CC)C[C@@H](C)[C@@H](OC)CN(C)C2=O,nt,nt,1.3,13.2,7.8,nt
O=C(COc1cc2oc(=O)c3c(c2cc1Cl)CCC3)NCC1CCC(C(=O)O)CC1 (stereo not given),5.3,-0.9,6.9,2.2,nt,-1.9
CCCCCCCCCCCCCCCC[N+](C)(C)CC,-7.4,77.5*,-58.0,298.0*,-0.3,-4.9
CC(C)NC(=O)N(C)C[C@@H]1Oc2ccc(NS(C)(=O)=O)cc2C(=O)N([C@@H](C)CO)C[C@@H]1C,20.4*,1.9,3.5,6.7,-0.7,nt
Cc1ccc(S(=O)(=O)N(C)C[C@@H]2Oc3ccc(NC(=O)CCCCCC(=O)Nc4ccccc4N)cc3CC(=O)N([C@H](C)CO)C[C@@H]2C)cc1,5.0,-0.7,-2.8,10.8,8.8,nt
O=C(N[C@@H]1CC[C@H](CCNS(=O)(=O)Cc2ccccc2)O[C@@H]1CO)c1ccc2c(c1)OCO2,21.7*,0.8,2.2,5.0,-13.7,nt
CN1CCN(CCCNC(=O)c2ccc(/C=C3\Oc4ccccc4N(Cc4ccccc4F)C3=O)cc2)CC1,-2.5,14.1,4.7,92.8*,nt,-7.2
COc1ccc(OC)c(-c2csc(NC(=O)COC(=O)C3(C)CC3(Cl)Cl)n2)c1 (stereo not given),9.5,-2.0,-20.6*,-29.8,nt,-15.3
C=CCNc1sc(C(=O)C(C)(C)C)c(N)c1C#N,nt,nt,nt,nt,-0.2,-5.3
CN1CCN(C(=O)C[C@@H]2CC[C@H]3[C@H](COc4ccc(NC(=O)C5CCCC5)cc4C(=O)N3C)O2)CC1,25.3*,-2.8,0.7,21.9,nt,nt
COc1cc(C2N(C)CCC3(OCCO3)C2(C)C)cc(OC)c1OC (stereo not given),nt,nt,nt,48.0*,9.1,-4.7
C[C@@H]1CN([C@@H](C)CO)C(=O)c2cc(NS(=O)(=O)c3ccc(F)cc3)ccc2O[C@@H]1CN(C)S(=O)(=O)c1cccs1,28.0*,-3.6,-4.7,-27.3,-4.1,nt
N=c1c(C(=O)NCC2CCCO2)cc2c(=O)n3ccccc3nc2n1Cc1cccnc1 (stereo not given),nt,nt,nt,nt,-11.7,nt
CCCCCCNC(=O)O[C@H]1Cn2c(=O)ccc(=O)n2[C@@H]2CN(S(=O)(=O)c3ccc(C)cc3)C[C@]12O,8.0,nt,-26.2*,-31.8,14.8,-8.6
CCOc1ccc(CCNC(=O)COc2cccc(-n3cnnn3)c2)cc1OCC,13.2,-1.2,0.8,44.1*,-12.2,-5.3
COc1ccc(NC(=O)Nc2ccc3c(c2)[C@H]2C[C@@H](CC(=O)N4CCc5ccccc5C4)O[C@@H](CO)[C@H]2O3)cc1,-1.2,-0.1,-2.2,4.2,3.0,nt
